# Screens as filed in PubChem BioAssay.
# Most compounds without a hit are left out; they make up all but 7.6% or so of the library.
# hERG WT inh – blocks the wildtype human KCNH2 potassium channel | Q12809 | U2OS, BacMam KCNH2, thallium flux FluxOr; stronger effect = lower value | activity change, % at 1.84 µM | 340,000 tested, 0.37% active;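 active = maximum activity change below -70%; inconclusive = maximum activity change between -70% and -50%; inactive = maximum activity change above -50%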; note: % is set by controls: 0 for no effect and ±100 for the full control effect
#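 U2OS cells were transduced with wild-type KCNH2 virus (2.03 x 10^8 / mL) for 4 h at room temperature, then cultured overnight at 37 C. Thallium flux was read with FluxOr dye. Rate constants were normalized to DMSO controls.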
# KB-3-1 tox – kills parental KB-3-1 adenocarcinoma cells. AID 1347075. 400,000 tested, 1.4% active. Potency, µM (titrated, usually from 46.1 µM), hits mostly cytotoxic. KB-3-1 viability, CellTiter-Glo ATP luminescence, 72 h; note: potency is the fitted concentration of half-maximal effect; % is set by controls: 0 for no effect and ±100 for the full control effect; nearly all actives have a fitted effect of over 60% in size
#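 Cytotoxicity in the drug-sensitive parental line KB-3-1 was scored as loss of CellTiter-Glo luminescence following 72 h incubation with compound. Values come from curve fitting of normalized concentration-response data.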
# KCNH2 3.1 inh – blocks the human KCNH2 3.1 channel isoform. activity change, % (tested at about 1.8 µM). AID 720553. 340,000 tested, 0.95% active. U2OS KCNH2 3.1, thallium flux FluxOr; stronger effect = lower value;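 active = maximum activity change below -70%; inconclusive = maximum activity change from -70% to -50%; inactive = maximum activity change above -50%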;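 note: thallium influx rate constant from kinetic fluorescence after stimulation buffer; % is set by controls: 0 for no effect and ±100 for the full control effect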
#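 Normalized rate constant (relative to positive and negative DMSO controls) derived from a 2 min kinetic fluorescence read after stimulation; U2OS cells expressing the 3.1 isoform via virus at 1.77 x 10^8 /mL.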
# SW480 rereplic – induces DNA re-replication in SW480 colon adenocarcinoma cells. SW480 DNA re-replication, Hoechst DNA content imaging, 48 h. Potency, µM (highest dose often 46.1 µM), without a hit: at the top dose re-replication activation, actives largely listed as activators. 340,000 tested, 1.8% active. AID 624297; note: potency is the fitted concentration of half-maximal effect; % of control where 0% means no effect; nearly all actives have a fitted effect of over 55% in size
#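 First, 250 cells per well were seeded. Next, compound or vehicle (23 nL) was pinned in, plates sat 48 hr at 37 C. Finally Hoechst was added for 40 min before fluorescence scanning.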
# KB-V1 MDR tox – kills drug-selected multidrug resistant KB-V1 cells; KB-V1 MDR cells viability, CellTiter-Glo, 72 h; Potency, µM (series often up to 46.1 µM), most hits filed as cytotoxic; 400,000 tested, 3.4% active; note: potency is the fitted concentration of half-maximal effect; % is set by controls: 0 for no effect and ±100 for the full control effect; nearly all actives have a fitted effect of over 60% in size
#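 Following 72 h at 37 degrees C with compound, KB-V1 cell viability was read by CellTiter-Glo luminescence, medium being phenol-red-free DMEM plus 10% FBS; concentration-response parameters came from normalized, curve-fitted qHTS data.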
# MCF10A rereplic – inducers of DNA re-replication in MCF 10A breast cells. MCF 10A DNA re-replication, Hoechst nuclear intensity, 48 h. Potency, µM (doses to about 46.1 µM), for the others: top-dose activity, positive = re-replication, usual class: activators. 350,000 tested, 2.9% active. AID 624296; note: potency is the fitted concentration of half-maximal effect; % of control where 0% means no effect; nearly all actives have a fitted effect of over 50% in size
# An asterisk follows results filed as active; i = inactive; ? = inconclusive; nt = no result given; ! = a repeat was not active. Unless noted, calls come from the whole dose curve; as a rule, active = well fitted curve in the direction sought with a large enough effect; inconclusive = small, poorly fitted or top-dose-only effect, or another doubt; inactive = no such curve, though single readings can be large; an effect the other way counts as inactive or inconclusive.
SMILES,hERG WT inh,KB-3-1 tox,KCNH2 3.1 inh,SW480 rereplic,KB-V1 MDR tox,MCF10A rereplic
O=C(c1cc(C2CC2)nc2ccc(Br)cc12)N1N=C(C(F)F)CC1(O)C(F)F (centres undefined),-2,?,6,?,i,?
Fc1cccc(-c2cc3nc4c(c(N5CCOCC5)n3n2)CCCC4)c1,-8,i,-2,-2%,26µM*,-3%
CCOC(=O)CCC(=O)Nc1nnc2n1CCS2,nt,i,nt,nt,i,nt
CCc1cccc(NC(=O)COC(=O)c2ccccc2OCc2ccccc2Br)c1,nt,i,nt,nt,i,nt
CCN1CCN(C(=O)c2ccc3c(=O)n(CCc4ccccc4)c(=O)[nH]c3c2)CC1,1,i,-5,29µM*,i,?
O=C(CCN1CCC(c2ccccc2)C1)c1ccc2c(c1)OCCO2 (centres undefined),72,i,-31,?,i,13µM*
Cc1cccc(C(=O)Nc2nnc(SCC(=O)Nc3ccc4c(c3)oc3ccccc34)s2)c1,6,i,-4,-3%,i,?
COc1cccc(CN2CC(C(=O)NCCC3=CCCCC3)CCC2=O)c1 (centres undefined),-5,i,-5,-3%,i,3%
CCCCCCCCOC(=O)C[N+](C)(C)C/C=C(/C)Cl,-2,i,5,-2%,?,7%
Cc1ccn2c(=O)c(NC(=O)c3cccs3)c(C)nc2c1,-3,i,3,23µM*,i,-1%
O=C(NCCc1cccnc1)C1CCC(=O)N(CCc2cccc(F)c2)C1 (centres undefined),-8,nt,-5,1%,nt,-5%
CCSc1oc(-c2ccco2)nc1S(=O)(=O)c1ccc(F)cc1,16,i,0,1%,16µM*,13%
COc1ccc(C(=O)Nc2ccc(C3CC3(Cl)Cl)cc2)cc1 (centres undefined),-3,i,-19,9%,i,39%
CC(=O)N/C(=C\c1ccc(Cl)cc1)C(=O)O,-2,i,-8,?,i,-4%
Cc1ccc(S(=O)(=O)NCCN=C(CN2CCCC2)NS(=O)(=O)c2ccc(C)cc2)cc1,-3,i,-9,7%,6.5µM*,1%
OC(CNCC1CCCO1)Cn1c2ccc(Cl)cc2c2cc(Cl)ccc21 (centres undefined),?,?,-99*,19%,?,?
CN(C)C(=O)C1CCC(=O)N1Cc1cccs1 (centres undefined),nt,i,23,-65%,i,-2%
NCCOc1ccc(C23CC4CC(CC(C4)C2)C3)cc1,2,?,-1,-12%,?,4.1µM*
COc1cc(NS(=O)(=O)c2ccc3c(c2)CCN3S(C)(=O)=O)cc(OC)c1,nt,i,nt,nt,?,nt
CC[C@H]1OC(=O)[C@H](C)[C@@H](O[C@H]2C[C@@](C)(OC)[C@@H](O)[C@H](C)O2)[C@H](C)[C@@H](O[C@@H]2O[C@H](C)C[C@H](N(C)C)[C@H]2O)[C@](C)(O)C[C@@H](C)C(=NOCOCCOC)[C@H](C)[C@@H](O)[C@]1(C)O,-5,i,-5,-2%,i,-1%
Cc1cccc(C(=O)N2CCC(=O)N([C@H](COCc3cccc(C(F)(F)F)c3)Cc3ccccc3)CC2)c1,nt,i,nt,nt,23µM*,nt
COc1ccc2cc(Br)ccc2c1CC(=O)NCCCN1CCOCC1,8,i,2,-1%,?,?
CN1/C(=N\O)c2cccc3cccc1c23,7,?,-2,19%,?,18µM*
CC1=CC(C)(C)N2C(=O)C3(NCCc4c3[nH]c3ccccc43)c3cc(C)cc1c32 (centres undefined),13,?,-14,?,?,9%
CCCOc1ccccc1NC(=O)c1ccc([N+](=O)[O-])cc1,3,i,-14,10%,i,?
SMILES,hERG WT inh,KB-3-1 tox,KCNH2 3.1 inh,SW480 rereplic,KB-V1 MDR tox,MCF10A rereplic
COCCCNC(=O)COc1ccc(S(=O)(=O)NCc2ccccc2)cc1Cl,40,i,-8,-5%,21µM*,1%
COc1ccccc1/C=N/NC(=O)c1cc2c(ccc3ccccc32)o1,0,?,-12,?,i,?
COc1ccc(C2=Nn3c(nnc3-c3ccccc3F)SC2)cc1OCC1CC1,nt,13µM*,nt,18µM*,?,?
OC(CN1CCN(C(c2ccccc2)c2ccccc2)CC1)c1ccccc1 (centres undefined),38,i,-6,-8%,i,?
Cn1cc(CN2CCC(C(O)c3cccs3)CC2)c(-c2cccc(Cl)c2)n1 (centres undefined),30,i,-16,-11%,i,5%
CC1(C)C(=O)N(c2ccccc2)C1c1ccccc1O (centres undefined),-14,?,1,?,i,7.3µM*
CCCCCn1c(=N)n(CC(O)COc2ccccc2OC)c2ccccc21 (centres undefined),-85*,?,-107*!,?,?,?
CCOc1ccc(C(=O)NNC(=O)C2CC(=O)N(c3ccc(C)cc3)C2)cc1 (centres undefined),-4,i,-5,12%,i,-1%
Cc1cc(F)ccc1S(=O)(=O)Nc1ccccc1C(=O)Nc1ccccc1-c1nc2ccccc2[nH]1,-5,?,-5,?,18µM*,3.7µM*
COc1ccc([N+](=O)[O-])cc1Nc1c2ccccc2nc2ccccc12,10,?,-48,?,i,2.9µM*
CCN(CC)CCOc1ccc2nc(N(C)C)sc2c1,1,i,3,-5%,i,9%
Cc1cc2ccccn2c1C(C[N+](=O)[O-])c1ccc(N(C)C)cc1 (centres undefined),-5,i,-1,25%,i,0%
CCOC(=O)c1cccc(NC(=O)C2(S(=O)(=O)c3ccc(C)cc3)CC2)c1,-4,i,3,-8%,18µM*!,0%
CCCCCCCn1c(=O)c(C(=O)OC)c(N)c2ccccc21,0,i,3,0%,15µM*,0%
Cn1c(=O)n(Cc2ccccc2)c(=O)c2c1nc1n2CCN1Cc1ccco1,-33,i,-8,?,i,0.73µM*
CN(CCc1cn[nH]c1)C(=O)C1CCC(=O)N(CC2CCCCC2)C1 (centres undefined),-17,i,9,-6%,?,-4%
Cc1ccc(C)c(N2CCN(CCCNC(=O)c3ccc4nc(N5CCC(C)CC5)sc4c3)CC2)c1,nt,21µM*,nt,nt,?,nt
